Drawing on PubChem BioAssay, this text covers composite z-score and z-score for five compounds.

Experiment [1] in a line: small molecules captured by biotinylated probe aFSTL3 – biochemical, small-molecule microarray, fluorescence 635/667, stem cell growth factor project, primary screen (AID 1064).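 Note: measures binding of the biotinylated anti-FSTL3 antibody to printed compounds.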 As to conditions: higher = more signal.
Experiment [2] in a line: binders from COS7 lysate, DM2A8 probe, primary screen, torsin A project, cell lysate, small-molecule microarray, fluorescence 635/667 (AID 1065). Conditions: higher = more signal, COS7 lysate expressing mutant human TOR1A.
A short description of experiment [3]: small molecules captured by biotinylated probe aFGF2 – biochemical, small-molecule microarray, fluorescence 635/667, stem cell growth factor project, primary screen (AID 1067).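 Note: measures binding of biotinylated aFGF2 protein to printed compounds on slides; z-score merges feature fluorescence and signal-to-noise across triplicate slides.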 Conditions: higher = more signal.
The nature of experiment [4]: small molecules captured by biotinylated probe aFGF10 – biochemical, small-molecule microarray, fluorescence 635/667, stem cell growth factor project, primary screen (AID 1071).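 Note: score merges 667 nm spot intensity and signal to noise from triplicate slides.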 As to conditions: higher = more signal.
Experiment [5] has as its target Neurogenic locus notch homolog protein 2 (Homo sapiens) (UniProt Q04721). The experiment in a line: small molecules binding Notch2 protein – biochemical, small-molecule microarray, 635 nm fluorescence, stem cell growth factors, primary screen (AID 1073). As to conditions: higher = more signal.
Experiment [6] addresses Pro-neuregulin-1, membrane-bound isoform (Homo sapiens) (UniProt Q02297). Briefly: small molecules binding neuregulin-1 protein – biochemical, small-molecule microarray, fluorescence 635/667, psychiatric disease protein project, primary screen (AID 1075).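 Note: score combines 667 nm spot fluorescence with signal to noise.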 As to conditions: NRG1 binding, 635 nm fluorescence, higher = more signal.
In experiment [7] the test system is Neuregulin-1 EGF-like domain. Briefly: small molecules binding NRG1 EGF domain – biochemical, small-molecule microarray, 635 nm fluorescence, primary screen (AID 1081).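 Note: binding of the protein to compounds printed on small-molecule microarray slides.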 As to conditions: higher = more signal.
Experiment [8] can be described thus: FRG1 expression reporter modulators in myotubes – cell-based, C2C12 myotubes, firefly/Renilla luciferase, luminescence, FRG1 inhibition for FSHD, primary screen (AID 1084). Conditions: FRG1 promoter luciferase, higher = more signal, called active from +8 up or from −8 down.
Experiment [9] in a line: small molecules captured by biotinylated probe aFST – biochemical, small-molecule microarray, fluorescence 635/667, stem cell growth factor project, primary screen (AID 1086).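 Note: score merges 667 nm fluorescence with signal-to-noise of each printed compound spot.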 Conditions: higher = more signal.
Experiment [10] can be described thus: binders of probe aHhip on microarray, primary screen, stem cell growth factor project, biochemical, small-molecule microarray, fluorescence 635/667 (AID 1087).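 Note: score merges spot fluorescence at 667nm with spot signal to noise ratio.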 Conditions: higher = more signal.
In experiment [11] the test system is PRMT1 (protein arginine N-methyltransferase 1). Briefly: small molecules binding arginine methyltransferase PRMT1 – biochemical, small-molecule microarray, 635 nm fluorescence, primary screen (AID 1088).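 Note: binding of Prmt1 protein to compounds spotted on small-molecule microarray slides.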 Conditions: higher = more signal.
Experiment [12] is described as follows: growth effects on S. cerevisiae YJM789 – YJM789 clinical isolate, OD600, 24 h, basal, primary screen (AID 1089).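 Note: growth of clinical yeast isolate S. cerevisiae YJM 789 seeded 1000 cells per well; test concentration not given here.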 As to conditions: higher = more signal, called active from +8 up or from −8 down.
A short description of experiment [13]: S. pombe growth modifiers, basal conditions – strain 972, OD600, 24 h, no modulator, primary screen (AID 1090).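 Note: basal condition with compound alone and no growth modifier present; test concentration not given here.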 Conditions: S. pombe 972 growth, higher = more signal, called active from +8 up or from −8 down.
The nature of experiment [14]: budding yeast growth modifiers under rapamycin – strain BY4716, OD600, 96 h, primary screen (AID 1091). Note: test concentration not given here. As to conditions: S. cerevisiae BY4716 + rapamycin, higher = more signal, called active from +8 up or from −8 down.
Experiment [15] has as its target Torsin-1A-interacting protein 2 (Homo sapiens) (UniProt Q8NFQ8). Briefly: small molecules binding lysate-expressed LULL1 – cell lysate, human LULL1 lysate, 635/667 nm fluorescence, primary screen (AID 1092).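 Note: probe is lysate of COS7 cells overexpressing human LULL1; score merges per-feature 667 nm fluorescence with signal-to-noise.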 As to conditions: small-molecule microarray, hLULL1 lysate binding, 635 nm fluorescence; higher = more signal.
A short description of experiment [16]: optical density change of DRC41 E. coli – strain DRC41, OD650, 24 h, E. coli filamentation project, primary screen (AID 1093).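 Note: MC1000 strain lacking acrAB efflux and sulA so SOS filamentation is blocked; test concentration not given here.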 Conditions: E. coli DRC41 growth, higher = more signal, called active from +8 up or from −8 down.
A short description of experiment [17]: probe aLefty2 binding to arrayed compounds – biochemical, biotinylated probe, 635/667 nm fluorescence, primary screen (AID 1094).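 Note: score merges spot fluorescence near 667 nm with spot signal-to-noise ratio.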 Conditions: small-molecule microarray, higher = more signal.
In experiment [18] the test system is Noggin (protein binding on small-molecule microarray). The experiment in a line: small molecules binding Noggin protein – biochemical, 635/667 nm fluorescence, primary screen (AID 1095).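 Note: score merges 667 nm feature fluorescence with signal to noise over triplicate slides.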 As to conditions: 635 nm fluorescence, higher = more signal.
Experiment [19] concerns the target Neurogenic locus notch homolog protein 3 (Homo sapiens) (UniProt Q9UM47). Briefly: small molecules binding NOTCH3 protein – biochemical, 635/667 nm fluorescence, primary screen (AID 1096). As to conditions: small-molecule microarray, 635 nm fluorescence, higher = more signal.
Experiment [20] is described as follows: probe aEGFR binding to arrayed compounds – biochemical, biotinylated probe, 635/667 nm fluorescence, primary screen (AID 1097).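 Note: probe is a biotinylated anti-EGFR antibody binding compounds printed on slides; score combines fluorescence near 667 nm and signal to noise of each spot.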 Conditions: small-molecule microarray, higher = more signal.

Activity calls are given as the source filed them.

Chain of Pro-neuregulin-1, membrane-bound isoform (Homo sapiens) (Q02297 whole entry, looked up, the tested form may be a part, canonical isoform): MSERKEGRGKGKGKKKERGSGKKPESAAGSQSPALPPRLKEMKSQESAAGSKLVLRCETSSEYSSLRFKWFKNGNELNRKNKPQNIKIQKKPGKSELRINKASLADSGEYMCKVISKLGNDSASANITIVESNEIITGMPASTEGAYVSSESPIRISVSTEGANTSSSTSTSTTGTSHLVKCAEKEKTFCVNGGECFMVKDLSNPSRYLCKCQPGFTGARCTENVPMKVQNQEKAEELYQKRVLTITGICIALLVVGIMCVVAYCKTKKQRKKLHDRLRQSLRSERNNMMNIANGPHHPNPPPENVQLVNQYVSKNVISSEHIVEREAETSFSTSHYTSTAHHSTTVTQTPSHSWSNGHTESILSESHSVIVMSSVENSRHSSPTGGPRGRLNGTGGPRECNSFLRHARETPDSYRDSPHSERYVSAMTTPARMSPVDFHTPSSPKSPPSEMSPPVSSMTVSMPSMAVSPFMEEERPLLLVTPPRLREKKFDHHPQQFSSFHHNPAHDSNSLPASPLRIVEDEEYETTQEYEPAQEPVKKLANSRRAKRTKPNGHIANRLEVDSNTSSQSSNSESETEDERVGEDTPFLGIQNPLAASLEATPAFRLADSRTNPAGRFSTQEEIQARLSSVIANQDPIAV
Chain of Neurogenic locus notch homolog protein 2 (Homo sapiens) (Q04721 whole entry, looked up, canonical isoform): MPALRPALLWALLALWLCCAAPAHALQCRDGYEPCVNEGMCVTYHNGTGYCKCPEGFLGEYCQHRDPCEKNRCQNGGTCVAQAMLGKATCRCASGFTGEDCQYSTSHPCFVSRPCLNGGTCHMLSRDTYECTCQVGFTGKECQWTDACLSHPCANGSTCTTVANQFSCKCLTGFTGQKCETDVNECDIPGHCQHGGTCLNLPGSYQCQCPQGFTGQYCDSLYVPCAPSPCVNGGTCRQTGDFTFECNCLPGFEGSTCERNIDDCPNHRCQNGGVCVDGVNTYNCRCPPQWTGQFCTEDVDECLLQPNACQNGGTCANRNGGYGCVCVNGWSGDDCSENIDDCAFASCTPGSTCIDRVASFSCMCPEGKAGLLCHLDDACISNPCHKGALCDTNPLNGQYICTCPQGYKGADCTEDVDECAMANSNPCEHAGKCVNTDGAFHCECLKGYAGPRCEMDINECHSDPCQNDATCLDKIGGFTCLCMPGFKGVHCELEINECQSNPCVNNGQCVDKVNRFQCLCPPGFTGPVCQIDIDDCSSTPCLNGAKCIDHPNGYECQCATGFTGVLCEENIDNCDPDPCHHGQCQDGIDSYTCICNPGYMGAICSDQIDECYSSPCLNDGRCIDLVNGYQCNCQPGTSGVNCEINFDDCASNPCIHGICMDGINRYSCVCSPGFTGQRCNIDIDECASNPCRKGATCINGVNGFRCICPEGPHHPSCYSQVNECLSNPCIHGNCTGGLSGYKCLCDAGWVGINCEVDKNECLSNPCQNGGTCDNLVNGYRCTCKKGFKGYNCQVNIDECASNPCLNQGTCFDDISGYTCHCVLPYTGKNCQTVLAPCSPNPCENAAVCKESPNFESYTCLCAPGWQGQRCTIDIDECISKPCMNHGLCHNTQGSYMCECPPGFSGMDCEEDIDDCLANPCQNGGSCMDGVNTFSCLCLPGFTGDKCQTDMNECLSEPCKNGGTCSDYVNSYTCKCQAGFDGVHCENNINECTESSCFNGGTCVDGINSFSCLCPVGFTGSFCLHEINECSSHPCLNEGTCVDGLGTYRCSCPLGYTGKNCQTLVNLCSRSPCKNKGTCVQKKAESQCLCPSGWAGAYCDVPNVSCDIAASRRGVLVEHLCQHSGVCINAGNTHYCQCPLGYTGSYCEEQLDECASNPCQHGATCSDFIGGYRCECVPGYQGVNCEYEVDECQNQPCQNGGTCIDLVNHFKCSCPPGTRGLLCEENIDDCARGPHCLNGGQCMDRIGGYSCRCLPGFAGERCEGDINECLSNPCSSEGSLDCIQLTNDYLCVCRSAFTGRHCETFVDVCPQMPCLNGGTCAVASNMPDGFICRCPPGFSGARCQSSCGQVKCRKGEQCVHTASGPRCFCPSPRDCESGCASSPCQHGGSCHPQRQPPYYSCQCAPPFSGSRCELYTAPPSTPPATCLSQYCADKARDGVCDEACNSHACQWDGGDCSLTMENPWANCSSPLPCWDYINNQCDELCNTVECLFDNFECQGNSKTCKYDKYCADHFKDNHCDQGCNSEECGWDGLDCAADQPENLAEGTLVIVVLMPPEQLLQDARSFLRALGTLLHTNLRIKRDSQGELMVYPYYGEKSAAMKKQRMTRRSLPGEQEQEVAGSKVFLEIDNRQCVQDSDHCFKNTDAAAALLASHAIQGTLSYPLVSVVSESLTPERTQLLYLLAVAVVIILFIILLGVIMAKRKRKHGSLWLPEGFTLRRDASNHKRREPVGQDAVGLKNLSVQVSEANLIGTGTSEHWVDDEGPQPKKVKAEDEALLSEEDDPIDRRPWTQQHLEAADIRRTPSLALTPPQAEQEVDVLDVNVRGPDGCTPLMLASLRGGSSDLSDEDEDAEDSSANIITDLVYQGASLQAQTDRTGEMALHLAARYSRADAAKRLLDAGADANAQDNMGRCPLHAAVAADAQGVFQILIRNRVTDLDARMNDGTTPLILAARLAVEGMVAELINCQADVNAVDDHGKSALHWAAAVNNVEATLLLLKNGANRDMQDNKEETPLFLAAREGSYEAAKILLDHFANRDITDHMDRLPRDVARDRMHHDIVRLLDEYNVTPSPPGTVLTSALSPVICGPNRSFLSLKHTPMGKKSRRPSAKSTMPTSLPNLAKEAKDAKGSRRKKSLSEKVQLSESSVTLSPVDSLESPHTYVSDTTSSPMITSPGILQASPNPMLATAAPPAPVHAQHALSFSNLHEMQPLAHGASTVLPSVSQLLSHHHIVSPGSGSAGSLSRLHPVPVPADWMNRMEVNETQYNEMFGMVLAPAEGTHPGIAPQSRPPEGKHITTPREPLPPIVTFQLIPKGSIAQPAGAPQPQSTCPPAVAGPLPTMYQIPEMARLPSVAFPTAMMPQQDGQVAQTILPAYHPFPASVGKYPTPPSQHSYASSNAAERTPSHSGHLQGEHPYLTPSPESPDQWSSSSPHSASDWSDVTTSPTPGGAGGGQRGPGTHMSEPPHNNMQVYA
Chain of Torsin-1A-interacting protein 2 (Homo sapiens) (Q8NFQ8 whole entry, looked up): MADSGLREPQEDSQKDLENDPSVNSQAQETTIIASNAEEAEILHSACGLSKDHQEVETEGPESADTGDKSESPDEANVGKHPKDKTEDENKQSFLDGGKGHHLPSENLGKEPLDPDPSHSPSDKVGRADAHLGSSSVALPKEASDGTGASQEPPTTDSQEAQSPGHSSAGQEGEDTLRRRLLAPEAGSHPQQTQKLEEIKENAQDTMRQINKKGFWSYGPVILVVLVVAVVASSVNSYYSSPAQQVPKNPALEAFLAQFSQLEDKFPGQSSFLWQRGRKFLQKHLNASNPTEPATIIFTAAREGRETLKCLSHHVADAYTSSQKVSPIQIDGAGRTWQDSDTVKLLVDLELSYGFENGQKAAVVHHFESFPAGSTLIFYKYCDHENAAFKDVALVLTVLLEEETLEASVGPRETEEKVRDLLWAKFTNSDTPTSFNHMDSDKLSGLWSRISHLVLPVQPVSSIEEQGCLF

Consider `Cc1ccc(S[C@]2(C(=O)O)CC(=O)N(Cc3cc(C(F)(F)F)cc(C(F)(F)F)c3)[C@@H]2c2ccc(CO)cc2)cc1`, for which the composite z-score was 0.591 in experiment [1]; -0.378 in [2]; -0.175 in experiment [3]; -1.71 in [4]; -2.43 in experiment [5]; 0.203 in experiment [6]. Moreover, the composite z-score in [7] was 0.406; in experiment [9], -0.395; in experiment [10] it was -0.464; in [11], -0.224; in experiment [15] it was 1.53; in [17], -0.142. Moreover, the composite z-score in experiment [18] is -1.6; in experiment [19], -2.63; in experiment [20], -0.373. Besides, the z-score in experiment [8] is 0.0661 (inactive); in experiment [12], 0.952 (inactive); in experiment [13], -0.539 (inactive); in [14] it was -0.0248 (inactive); in experiment [16] it was -1.17 (inactive).
As for `CCCCC=C[C@@H](NC(=O)c1ccc(-c2ccccc2)cc1)c1ccccc1`, the composite z-score in experiment [1] is -0.0095; in [2] it was -0.0424; in experiment [3], -0.021; in experiment [4] it was 0.457; in [5] it was 1.44; in [6], 1.55. In addition, the composite z-score is 0.739 in [7]; 0.517 in [9]; 0.21 in experiment [10]; 0.246 in [11]; 2.44 in experiment [15]; 0.179 in [17]. The composite z-score was -0.323 in [18], 0.496 in experiment [19] and -0.094 in experiment [20]. The z-score in [8] was 0.61 (inactive); in [12], 0.603 (inactive); in experiment [13] it was -1.45 (inactive); in experiment [14] it was -0.713 (inactive); in experiment [16], -0.444 (inactive).
For `CC(C)N1CC=CC23O[C@@H]4C=CCOC(=O)[C@@H]4[C@H]2C(=O)N(CCCO)[C@@H]3C1=O` (stereo not given in full), the composite z-score in experiment [1] was 0.645; in experiment [2], 1.64; in experiment [3], -0.188; in [4], 0.425; in [5], -0.671; in experiment [6], 1.57. Besides, the composite z-score was 1.58 in experiment [7]; -0.436 in experiment [9]; -0.16 in experiment [10]; 0.943 in experiment [11]; 2.41 in experiment [15]; -0.178 in [17]. The composite z-score in experiment [18] was 0.927; in experiment [19], -0.145; in experiment [20], -0.178. Moreover, the z-score in experiment [8] was -0.385 (inactive); in experiment [12], -1.46 (inactive); in experiment [13], -2.28 (inactive); in experiment [14], -1.58 (inactive); in experiment [16] it was 2.67 (inactive).
Consider `OCC1CC(c2ccccc2)=NO1` (stereo not given), for which the composite z-score is -0.315 in [1]; 0.239 in experiment [2]; -0.0242 in experiment [3]; 0.202 in [4]; -0.244 in experiment [5]; -0.584 in experiment [6]. Further, the composite z-score in experiment [7] is -0.164; in experiment [9], 0.127; in experiment [10], 0.235; in experiment [11], -1.11; in experiment [15], -1.3; in experiment [17] it was -0.119. Also, the composite z-score in experiment [18] was 0.397; in [19], -0.473; in [20], -0.068. Moreover, the z-score was 0.557 (inactive) in experiment [8]; -0.248 (inactive) in [12]; -0.0256 (inactive) in [13]; 0.368 (inactive) in experiment [14]; 0.677 (inactive) in experiment [16].
Turning to `CN1C(=O)C2C=CC(C(O)C#Cc3ccccc3)N(Nc3ccccc3)C2C1=O` (stereo not given), the composite z-score in [1] came out at 0.247; in experiment [2] it was 0.161; in [3] it was 0.111; in [4] it was 1.17; in experiment [5], 1.7; in experiment [6], 1.86. Also, the composite z-score in [7] is 1.3; in experiment [9] it was 1.71; in [10], -0.0024; in experiment [11], 1.54; in experiment [15], 3.4; in experiment [17], 0.166. The composite z-score in experiment [18] turned out to be 0.295; in [19], 1.03; in experiment [20], 0.199. Besides, the z-score in experiment [8] is 2.29 (inactive); in [12] it was 0.415 (inactive); in experiment [13], -1.18 (inactive); in experiment [14], 1 (inactive); in [16] it was -0.672 (inactive).
